In PubChem BioAssay (NCI) one finds growth data, which are given here for 40 molecules.

The structures appear in SMILES notation. This is part of a sample that, as a whole, favours compounds with a hit. Of some 83,000 tested, about 20% had one in any assay.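 Each cell line was grown in a 96-well plate and treated with one concentration of compound for 48 hours. Values below 10 were considered active.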 Unmarked numbers belong to inactive results. Active and inactive are the calls of the source.

The subject of this test is LOX IMVI melanoma. The test can be described thus: NCI-60 one-dose screen, 48 h (100 = growth as untreated, 0 = no growth, -100 = all killed). Conditions: 10 µM unless noted. The method, then: Growth inhibition of the LOX IMVI human tumor cell line is measured as a screen for anti-cancer activity. Cells are grown in 96 well plates and exposed to the test compound for 48 hours. Compounds are tested at a single concentration, which is 10^-5 M for most compounds. The reported endpoint is percent growth (GI% or GIPRCNT), where numbers from 0 - 100% represent growth inhibition, and numbers from -100% - 0 represent cell death. For example, a value of 40 represents 60% growth inhibition. A value of 0 means no net growth occurred over the course of the experiment. A value of -40 indicates 40% of cells at the beginning of the experiment died by the end of the experiment. A value of -100 means all cells are dead at the end of the experiment.
NCI-60 Human Tumor Cell Lines Screen was performed using the standard one-dose NCI protocol, which is described in more detail at https://dtp.cancer.gov/discovery_development/nci-60/default.htm.
Compounds with GIPRCNT values below 10 were considered active. Activity score was based on GIPRCNT using the following formula: […]
Score is 0 for GIPRCNT values of 100 or above, 50 for GIPRCNT values of 0, and 100 for GIPRCNT values of -100.
In the case of `O=C(CN1CCN(c2cc3c(cc2F)c(=O)c(C(=O)N/N=C/c2ccccc2)cn3C2CC2)CC1)N/N=C\c1ccccc1`, the growth was 72.6%. Regarding `Cc1cc2cc3cc(C)c(N(C)C)cc3[n+](C)c2cc1N(C)C`, the growth was 25.9%. With `C[C@@H]1CCC2=C(CCC[C@]2(C)C(=O)O)[C@@]1(C)CCc1ccoc1`, the growth is 98.4%. Take `CCOC(=O)C(Cc1cc(I)c(O)c(I)c1)NC(=O)c1ccccc1` (stereo not given): the growth is 103%. With `CC(C)(C)c1nn(-c2ccccc2)c2c1CC1(CN2Cc2ccc3c(c2)OCO3)C(=O)c2ccccc2C1=O`, the growth was 103%. As for `CCN(CC)CCCC(C)Nc1ccnc2c(OC)cccc12` (stereo not given), the growth is 107%. Regarding `ClC1=C2NC=NC2n2c(nnc2-c2ccc(Cl)cc2)N1` (stereo not given), the growth was 108%. Take `COc1ccc2nc3cc(Cl)ccc3c(N3CCN(c4ccnc(N5CCOCC5)n4)CC3)c2c1`: the growth was -59% (active). For the molecule `Cc1ccc2c(c1)C(=O)c1c-2c(OCCCN(C)C)nc2ccccc12`, the growth is -71.9% (active).

Turning to `CC/C(Cc1ccccc1)=C(\c1ccc(OCCN2CCCC2)cc1)c1ccc(OC(C)=O)cc1`, the growth was 48.2%.

As to `COc1c(Cl)cc(Cl)cc1Cl`, the growth is 107%. For `c1ccc2c(Nc3cccc4ccccc34)cccc2c1`, the growth is 52.6%. Regarding `CCCCNP1(NCCCC)=NP(NCCCC)(NCCCC)=NP(NCCCC)(NCCCC)=NP(NCCCC)(NCCCC)=N1`, the growth is 1.62% (active).

With `CCCCCCCCCC(=O)Oc1ccc(/C(=C(/C)c2ccccc2)c2ccc(OCCN3CCCC3)cc2)cc1`, the growth was -72.1% (active). Turning to `COc1cnc2c(c1)C(=O)c1c-2n(CCCBr)c(=O)c2cc([N+](=O)[O-])ccc12`, the growth is -54.2% (active). On to `CN1CCCCC1CCN1c2ccccc2Sc2ccc(Cl)cc21` (stereo not given), for which the growth is 68.1%. Regarding `O=c1c2c3c(sc2n2c(CCl)nnc2n1Cc1ccccc1)CCCC3`, the growth was -100% (active). `Cc1ccc(-c2nc(/C=N/Nc3cc(C)nc4ccc(Cl)cc34)c(C)o2)cc1`: the growth is -80.3% (active).

Consider `CCN(CC)CCC(=O)Nc1ccc(Cn2nnc3c2C(=O)c2nnn(Cc4ccc(NC(=O)CCN(CC)CC)cc4)c2C3=O)cc1`, for which the growth was -12.6% (active). To `COc1ccc2[nH]c(=O)c(/C=C/C(=O)c3ccc(Nc4nccc(-c5ccc6ccccc6c5)n4)cc3)cc2c1` belongs 100%; to `COC(/C=C/c1ccc([N+](=O)[O-])cc1)OC`, 8.46% (active).

As to `COc1ccc(-c2cc(C(=O)N=Nc3c(O)[nH]c4ccccc34)no2)cc1`, the growth was 99.7%.

For the molecule `O=[N+]([O-])c1cccc(-c2nc3sccn3c2-c2ccnc(NCCCNS(=O)(=O)c3ccc(F)cc3)n2)c1`, the growth was -21.3% (active). Regarding `Cc1ccc(Nc2nc(N)nc(Nc3ccc4ccccc4c3)n2)cc1`, the growth is 38.2%. To `CCc1ccccc1NC(=O)c1sc2nc3c(cc2c1N)C(=O)CCC3` belongs 42.6%. Take `COc1ccc(-c2cn3c(ccc4ccccc43)n2)cc1`: the growth is 95.1%. For `CCOC(=O)c1nc(Nc2cc(C)[nH]n2)c2ccccc2n1`, the growth is 97.2%.

As to `O=[N+]([O-])c1cccc(C2CC(c3ccccc3)=Nc3ccccc3S2)c1` (stereo not given), the growth is 22.6%. For `O=C(Nc1nc(-c2ccccc2)cc(-c2ccc(Cl)cc2)n1)c1ccncc1`, the growth is 91.7%. As for `CCOC(=O)CC(C)=N`, the growth is 118%. With `C=C1CCC2C3(C)COC(c4ccc(OC)cc4Br)OC3CCC2(C)C1/C=C/C1=CCOC1=O` (stereo not given), the growth is 71.1%. For the molecule `CS(=O)(=O)c1ccc(-c2cnc3ccc(-c4cccc(S(C)(=O)=O)c4)nn23)cc1`, the growth is 12.3%. In the case of `COc1ccc(CCN2CC=Cn3c2nc2ccccc2c3=O)cc1`, the growth is 14.1%.

For `O=C(CN1CCOCC1)Nc1ccc(Cn2nnc3c2C(=O)c2nnn(Cc4ccc(NC(=O)CN5CCOCC5)cc4)c2C3=O)cc1`, the growth was -25.1% (active). Consider `CC1=N/C(=C\c2cccc(Br)c2)C(=O)O1`, for which the growth was 100%.

As to `CN1CCN(Cc2ccc(NC(=O)c3[nH]ncc3Nc3ncnc4sccc34)cc2)CC1`, the growth was -1.47% (active). To `COc1ccc(-c2cc(NC(=O)Nc3ccc(O)cc3)no2)cc1` belongs 7.79% (active); to `COC(=S)SCN(CSC(=S)OC)c1ccc(Cl)cc1`, 73.4%; to `COc1ccc(-c2csc(NC(=O)CN3CCN(c4cc5c(cc4F)c(=O)c(C(=O)O)cn5C4CC4)CC3)n2)cc1`, -80% (active). With `Nc1c(C(=O)Nc2cccc3c2OCCO3)sc2nc3c(cc12)CN(Cc1ccccc1)CC3`, the growth is 53.2%.
